Bioassay records: PubChem, National Center for Advancing Translational Sciences (NCATS)
Hits are enriched below; roughly 12% of the tested compounds scored in any of these assays.
AMA1-RON2 inh: disrupts binding of P. falciparum AMA1 to RON2. AlphaScreen AMA1-biotinylated RON2 peptide binding. Potency, µM (highest dose often 58.2 µM), for the others: top-dose activity change, negative = inhibition, actives largely listed as inhibitors. 360,000 compounds, 0.2% hits. AID 720542;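 also: 0% = vehicle wells and -100% = peptide control; nearly all actives have a fitted effect of over 45% in size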
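AMA1 (3D7) with his tag at 25 nM final met compounds first, then biotinylated RON2 peptide at 25 nM; detection used donor plus acceptor beads, 10 µg/mL apiece, read by AlphaScreen after 30 min at room temperature.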
NS1 function inh: inhibitors of influenza NS1 protein function; Potency, µM (titrated, usually from 46.1 µM), without a hit: at the highest dose activity, positive = more growth; AID 2326; 270,000 compounds, 0.4% hits; calls by dose curve; also: actives are rising curves; nearly all actives have a fitted effect of over 50% in size
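S. cerevisiae expressing influenza A NS1, grown in glucose, washed, then diluted 1:100 into pH 6.0 -URA galactose medium with 23 nl compound. Growth recovery read as OD600; NS1-free strain serves as control.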
HCV inhibitor: blocks hepatitis C virus. Huh7.5.1 HCVcc-Cre infection, luciferase reporter, 44 h. Potency, µM (series often up to 41.8 µM), for inactives: at the top dose activity change, negative = inhibition, hits mostly inhibitors. 340,000 compounds, 3.4% hits; also: % is scaled to controls: 0 for no effect and ±100 for the full control effect
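Infectious HCV cell culture screen: compound-treated cells (1,000/well, pre-plated 4 h) are infected with HCVcc-Cre at roughly 0.5 moi and grown 44 h. Infection is quantified by luciferase signal after 15 min substrate incubation at room temperature.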
Pf growth 48h: P. falciparum growth inhibition at 48 hours (one generation); P. falciparum luciferase growth in erythrocytes, 48 h; Potency, µM (highest dose often 28.7 µM), for the others: at the top dose activity change, negative = inhibition, hits mostly inhibitors; 310,000 compounds, 5.9% hits; AID 504832; also: % is scaled to controls: 0 for no effect and ±100 for the full control effect
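Luciferase-expressing parasites in RBCs, 2% Hct / 0.1% parasitemia final; RPMI 1640 + 0.5% Albumax; 37 C, 5% CO2, one generation; luminescence read-out, lower signal = inhibition.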
Pf growth 96h: P. falciparum growth inhibition at 96 hour, primary screen for plastid delayed-death inhibitors; P. falciparum luciferase reporter growth, 96 h; 320,000 compounds, 6.9% hits; Potency, µM (doses to about 28.7 µM), without a hit: at the highest dose activity change, negative = inhibition, usual class: inhibitors; AID 504834; also: % is scaled to controls: 0 for no effect and ±100 for the full control effect
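P. falciparum expressing integrated firefly luciferase, in erythrocytes at 2% hematocrit, 0.05% parasitemia, incubated with compounds 96 h at 37 C, 5% CO2. Growth inhibition read as loss of luminescence; two-generation exposure targets delayed-death apicoplast inhibitors.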
SARS PLpro yeast: inhibitors of SARS-CoV papain-like protease in yeast; S. cerevisiae expressing SARS-CoV PLpro, growth rescue; Potency, µM (top dose mostly 32.9 µM), without a hit: at the top dose activity, positive = growth rescue, actives largely listed as activators; 330,000 compounds, 0.19% hits; AID 485353; calls by dose curve; also: 0% is about no effect; nearly all actives have a fitted effect of over 55% in size
* = called active by the depositor; ? = inconclusive; nt = no result given; [ ] = remark or other dose. Unless noted, calls follow the shape of the dose curve; as a rule, active = well fitted curve in the direction sought with a large enough effect; inconclusive = small, poorly fitted or top-dose-only effect, or another doubt; inactive = no such curve, though single readings can be large; an effect the other way counts as inactive or inconclusive. Potency is read from the fitted curve at half-maximal effect.

SMILES	AMA1-RON2 inh	NS1 function inh	HCV inhibitor	Pf growth 48h	Pf growth 96h	SARS PLpro yeast
CC(C)CC(c1nnnn1C1CCCCC1)N1CCN(C(=O)c2ccco2)CC1 (stereo not drawn)	-8%	-5%	2%	?	?	1%
COc1cc(CNCc2ccc(OC)c(OC)c2OC)cc(OC)c1	-3%	-8%	10µM*	3%	11%	5%
Cc1ccc([N+](=O)[O-])cc1S(=O)(=O)Nc1cccc(S(=O)(=O)NC2=NCCC2)c1	-21%	nt	11%	nt	nt	-18%
C=CCC[C@@H](Cc1ccc(F)cc1)C(=O)OC[C@H](C)NC(=O)[C@@H](CC=C)CC(=O)N[C@@H](CO)Cc1ccccc1	26%	nt	-21%	nt	nt	-12%
CN1CCN(c2ccc(S(=O)(=O)N3CCCCC3)cc2NC(=O)/C=C/c2ccc(OC(F)F)cc2)CC1	?	nt	?	9.3µM*	7.4µM*	-1%
O=C(COC(=O)C1=COCCO1)NCc1ccc(Cl)cc1	5%	nt	2%	0%	15%	0%
Cc1c(C(=O)NCCc2ccccc2)oc2ccc(S(=O)(=O)N3CCC4(CC3)OCCO4)cc12	-7%	5%	11µM*	?	?	-2%
COc1cc(C(O)P(=O)(OC2CCCCC2)c2ccc(N(C)C)cc2)cc(OC)c1OC (stereo not drawn)	3%	-7%	20%	?	13µM*	10%
O=C(Nc1ccccc1)N1CC=C(c2ccc(F)cc2)CC1	2%	-31%	?	10µM*	nt	-22%
COc1ccc(C2C3=C(N=C4SCC(=O)N42)c2ccccc2CC3)cc1OC (stereo not drawn)	16%	10%	-29%	2.3µM*	14%	-7%
CN(c1cccc(Cl)c1)S(=O)(=O)c1cccc(C(=O)Nc2nc3ccccc3[nH]2)c1	38%	30%	?	15µM*	?	-9%
O=c1c2c(nc3c(-c4cccc5ccccc45)c[nH]n13)CCC2	42%	8%	-6%	16%	6%	4%
COc1ccc(CN2CCN(Cc3ccc(Br)cc3)CC2)c(OC)c1OC	?	7%	13µM*	0%	39%	1%
Cc1ccc(S(=O)(=O)Nc2cc(C(=O)NCCN(C)C)ccc2N2CCCCC2)cc1	-6%	-10%	?	9.3µM*	?	22%
Nc1ncc(-c2ccc([N+](=O)[O-])cc2)cn1	-15%	-3%	-6%	42%	-91%	-3%
CC(C)c1nc(SCC(=O)Nc2ccc(N(C)C)cc2)c2ccccc2n1	?	16%	?	12µM*	27%	0%
CCN(CC)CCOCCOC(=O)C(CC)(CC)c1ccccc1 (tested in a mixture with another compound)	nt	nt	nt	19µM*	6.7µM*	nt
Cc1ccc(-c2cc(C(=O)N/N=C/c3ccc([N+](=O)[O-])o3)c3ccccc3n2)o1	12%	-5%	11µM*	-25%	3.3µM*	-7%
CCOc1cccc(-c2c(C(=O)N/N=C(\C)c3ccccn3)nnn2-c2nonc2N)c1	-26%	-8%	11µM*	?	3.7µM*	-9%
Cc1ccc(NC(=S)Nc2ccc(Cl)c(Cl)c2)c(OC(F)F)c1	9%	-28%	?	?	4.1µM*	-90%
CC1CCCN(C2(O)C(=O)Nc3ccc([N+](=O)[O-])cc32)C1 (stereo not drawn)	-7%	-5%	-17%	-3%	2%	1%
CCC1=C(OC(=O)N(CC)CC)N2C(=O)OC(=NCC(=O)OC)[C@]2(C)[C@H]2C1=CC[C@H]1C(=O)NC(=O)[C@H]12	7%	-3%	9%	?	45%	1%
CN(C)N1C(N)=C(C#N)C(c2ccccc2)C2=C1CC(C)(C)CC2=O (stereo not drawn)	7%	2%	-9%	nt	-10%	-1%
CC1(C)OC(=O)C2=C(C[C@@H](C3CCCCC3)O[C@H]2c2ccc(F)cc2)O1	0%	nt	nt	nt	nt	nt
Cc1ccc(-n2ncc3c2CC(C)(C)CC3NC(=O)C2CCOCC2)cc1 (stereo not drawn)	16%	2%	12%	-8%	-1%	?
SMILES	AMA1-RON2 inh	NS1 function inh	HCV inhibitor	Pf growth 48h	Pf growth 96h	SARS PLpro yeast
Cc1[nH]c(=O)[nH]c(=O)c1S(=O)(=O)N1CCC(C(=O)N2CCN(c3cccc(C(F)(F)F)c3)CC2)CC1	-10%	nt	?	10µM*	18%	-2%
CCOC(=O)C1CCCN(C(=O)c2cc(F)ccc2C)CC1 (stereo not drawn)	1%	nt	nt	nt	nt	nt
Cc1noc(C)c1S(=O)(=O)N1CCCC(C(=O)NCC2CCCO2)C1 (stereo not drawn)	-20%	-2%	10%	-3%	9.3µM*	1%
O=C(Cc1ccccc1)N/N=C/c1cccs1	-1%	4%	7%	13%	11%	-5%
O=C(Cc1ccc(Br)cc1)NC1CCSC1=O (stereo not drawn)	7%	nt	9%	13%	0%	-2%
COC(=O)C1=C(C)N(c2ccccc2)C(=S)NC1c1ccccc1C(F)(F)F (stereo not drawn)	-2%	nt	?	10µM*	?	0%
CCCn1c(SCc2cc(=O)oc3ccc4ccccc4c23)n[nH]c1=O	-3%	-43%	-19%	?	?	-3%
Nn1c(SCC(=O)Nc2ccc(OC(F)F)cc2)nnc(Cc2ccccc2)c1=O	44%	nt	-2%	?	2%	-6%
COc1ccccc1N(Cc1ccccc1)S(=O)(=O)c1cccc(C(=O)Nc2ccccn2)c1	-5%	-35%	?	10µM*	9.3µM*	-10%
C(=N\Nc1nc2ccccc2s1)/c1ccccn1	12%	-83%	1.8µM*	-81%	-100%	-7%
COC(=O)c1ccc(-n2c(C)cc(-c3csc(NC(=O)c4ccc(S(=O)(=O)N(C)C)cc4)n3)c2C)cc1	34%	25%	-27%	?	?	-31%
COc1cccc(C(=O)NC(=S)Nc2ccc(N3CCCC3)cc2)c1	25µM*	13%	?	?	41%	7%
Cc1ccc(C(=O)NCC(=O)Nc2ccncc2)s1	0%	7%	8%	7%	15%	3%
CC(C)(C)NC(=O)c1cccc(NC(=O)c2ccc(NC(=O)c3ccco3)cc2)c1	11%	-10%[9.22 µM]	2.5µM*	-31%	15%	-1%
COc1ccc(-n2c(N3CCN(C)CC3)nc3sc4c(c3c2=O)CCCCC4)cc1	-1%	-10%	13µM*	-24%	8%[5.75 µM]	2%
COc1ccc(S(=O)(=O)Nc2ccccc2C(=O)NCc2cccnc2)cc1OC	1%	?	?	3%	35%	3%
CN(c1cccc(NC(=O)CN(c2ccc(C34CC5CC(CC(C5)C3)C4)cc2)S(C)(=O)=O)c1)S(C)(=O)=O	-12%	?	?	?	17µM*	-1%
Cc1ccccc1OCCOC(=O)c1ccc(S(=O)(=O)N2CCCC2)cc1	49%	nt	-3%	?	?	-1%
Cc1ccc(C)c(C(=O)Cn2ncc(Cl)c(Cl)c2=O)c1	0%	3%	10µM*	?	nt	-2%
COc1ccc(C(C)=O)cc1Cn1c(=O)cc(C)[nH]c1=O	1%	-12%	3%	0%	-2%	6%
CN(C)C(=O)c1ccc(NC(=O)COC(=O)C2CCN(S(=O)(=O)c3ccc4c(c3)OCCO4)CC2)cc1	0%	nt	-2%	-29%	21%	2%
CCCC[C@]12Cc3cc(OC)c(OC)cc3C(O1)c1c(cc(-c3ccccc3)oc1=O)O2	nt	18%	nt	?	1.5µM*	-3%[6.58 µM]
